Screening results (PubChem BioAssay)
KDM4E inh = qHTS Assay for Inhibitors of Human Jumonji Domain Containing 2E (JMJD2E); AID 2147, 2009; Potency, µM (doses to about 57.1 µM), without a hit: top-dose activity change, negative = inhibition, most hits filed as inhibitors; hit rate 1.6% among 230,000; Lysine-specific demethylase 4E (Homo sapiens), B2RXH2; JMJD2E catalytic domain, FDH-coupled NADH fluorescence (FDH is formaldehyde dehydrogenase);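 note: potency is the fitted concentration of half-maximal effect; 0% = wells with enzyme and -100% = buffer wells without enzyme; nearly all actives have a fitted effect of over 50% in size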
Target sequence (B2RXH2 1-337 limits assumed): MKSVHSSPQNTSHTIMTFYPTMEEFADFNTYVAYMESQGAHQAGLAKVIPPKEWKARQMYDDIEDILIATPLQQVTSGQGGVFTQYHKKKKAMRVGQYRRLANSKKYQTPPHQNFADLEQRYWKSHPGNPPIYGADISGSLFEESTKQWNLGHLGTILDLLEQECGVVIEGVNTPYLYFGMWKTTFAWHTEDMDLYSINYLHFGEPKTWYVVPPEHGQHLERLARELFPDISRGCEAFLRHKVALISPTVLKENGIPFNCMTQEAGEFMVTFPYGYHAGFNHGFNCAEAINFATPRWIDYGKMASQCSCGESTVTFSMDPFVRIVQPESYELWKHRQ
miR-21 act = qHTS Assay for Modulators of miRNAs and/orActivators of miR-21; Potency, µM (highest dose often 38.3 µM), without a hit: top-dose activity change, positive = activation, most hits filed as activators; HeLa miR-21 FLuc reporter, luciferase, 48 h; 340,000 tested, under 10 active;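 note: % of control where 0% means no effect; miR-21 action dims this reporter so a rising signal means less miR-21 action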
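HeLa cells endogenously expressing miR-21, stably carrying CMV-driven firefly luciferase with a downstream miR-21 binding site, 2000 cells/well. Titrations up to approximately 40 uM, 48 hours; luciferase luminescence read.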
Sfp PPTase inh = qHTS Assay for Inhibitors of Bacillus subtilis Sfp phosphopantetheinyl transferase (PPTase); Biochemical Sfp PPTase activity, qHTS; hit rate 3.5% among 310,000; 4'-phosphopantetheinyl transferase ffp (Bacillus subtilis), Q9F4F7; Potency, µM, without a hit: largest response in the series, negative = inhibition, actives largely listed as inhibitors;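 note: the enzyme is Sfp with the accession as filed and its product quenches rhodamine fluorescence; potency is the fitted concentration of half-maximal effect; 0% = enzyme reaction without inhibitor and -100% = no enzyme wells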
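Sfp 15 nM + cpd, 15 min RT; start w/ rhodamine-CoA 5 uM, BHQ-2-YbbR 12.5 uM (final); 50 mM Hepes pH 7.6, 10 mM MgCl2, 0.01% NP-40, 0.01% BSA; read 525/598 nm at 0 and 30 min.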
Lamin A splicing = qHTS Assay for Modulators of Lamin A Splicing | HeLa LMNA splicing GFP/RFP minigene ratio, 48 h | Potency, µM (doses to about 46.1 µM), for the others: at the top dose ratio change, negative = inhibition, hits mostly inhibitors | hit rate 0.01% among 200,000; active = well fitted inhibition curve with a large enough effect in the signal ratio, with a control signal flat, not every such curve was filed as active; inconclusive = small, poorly fitted or top-dose-only effect, or effect the other way, or a change in a side signal; the % refers to the signal ratio; note: potency is the fitted concentration of half-maximal effect; % is set by controls: 0 for no effect and ±100 for the full control effect
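S3 HeLa cells stably expressing lamin A-EGFP splicing minigene plus DsRed2, 600 cells/well, 48 h compound exposure at 37C. Laser-scanning cytometry; analysed as GFP (500-530 nm)/RFP (575-640 nm) total intensity ratio; 0.5% DMSO vehicle.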
ALDH1A1 block = qHTS Assay for Inhibitors of Aldehyde Dehydrogenase 1 (ALDH1A1). Potency, µM (top dose mostly 75.3 µM), for inactives: at the highest dose activity, negative = inhibition, hits mostly inhibitors. Aldehyde dehydrogenase 1A1 (Homo sapiens), P00352. Purified ALDH1A1, NADH fluorescence, propionaldehyde substrate. hit rate 7.3% among 220,000; active = well fitted inhibition curve with a large enough effect, not every such curve was filed as active; inconclusive = small, poorly fitted or top-dose-only effect, or another doubt; inactive = no such curve, though single readings can be large or run the other way;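 note: potency is the fitted concentration of half-maximal effect; plate controls were no enzyme wells and a reference inhibitor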
G9a block = qHTS Assay for Inhibitors of Histone Lysine Methyltransferase G9a; hit rate 8.8% among 350,000; G9a H3K9 monomethylation, AlphaScreen, 2 h; Histone-lysine N-methyltransferase EHMT2 (Homo sapiens), Q96KQ7; Potency, µM (doses to about 102 µM), for the others: top-dose activity, negative = inhibition, actives largely listed as inhibitors; note: potency is the fitted concentration of half-maximal effect; % is set by controls: 0 for no effect and ±100 for the full control effect; nearly all actives have a fitted effect of over 75% in size
Target sequence (Q96KQ7 913-1193 limits assumed): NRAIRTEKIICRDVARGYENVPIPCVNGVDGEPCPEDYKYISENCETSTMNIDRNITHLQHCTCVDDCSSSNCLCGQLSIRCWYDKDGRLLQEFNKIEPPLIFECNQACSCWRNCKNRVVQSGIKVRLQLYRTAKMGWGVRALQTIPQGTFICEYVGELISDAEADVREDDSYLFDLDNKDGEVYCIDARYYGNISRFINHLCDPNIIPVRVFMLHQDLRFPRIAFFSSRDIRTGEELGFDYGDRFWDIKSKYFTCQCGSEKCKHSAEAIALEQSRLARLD
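Quantitative HTS format: methyltransferase activity on a biotin-tagged H3K9 peptide is measured by AlphaScreen, using a rabbit anti-monomethyl-H3K9 antibody with streptavidin donor and anti-IgG acceptor beads. Final levels are 20 nM enzyme, 500 nM peptide, 20 uM SAM; 2 h RT.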
Starred values were filed as active, the others as inactive; u = inconclusive; x = no result given; [ ] = another dose, or the depositor's remark. Sampled rows, rich in hits. Any-hit rate of the full collection: about 13%. Unless noted, calls come from the whole dose curve; as a rule, active = well fitted curve in the direction sought with a large enough effect; inconclusive = small, poorly fitted or top-dose-only effect, or another doubt; inactive = no such curve, though single readings can be large; an effect the other way counts as inactive or inconclusive.

SMILES	KDM4E inh	miR-21 act	Sfp PPTase inh	Lamin A splicing	ALDH1A1 block	G9a block
COc1cc(CN2CCN(Cc3cccc(OC)c3OC)CC2)cc(OC)c1	x	-5%	u	x	x	45µM*
C[N+]1(CCCC[N+]2(C)CCCCCCC2)CCCCCCC1	x	x	x	x	8%[13.5 µM]	x
CC(NC(=O)Nc1ccc(Cl)c(Cl)c1)C(c1ccccc1)N1CCOCC1 (stereo not given)	4%	25%	2%	u	u	0%
CN(C)NC(=S)Nc1ccc(S(=O)(=O)N2CCCCC2)cc1	-4%	-7%	17%	16%[46 µM]	-12%	0%
O=C1Nc2ccccc2N=C(c2ccccc2)C1N1CCOCC1 (stereo not given)	-5%	-5%	10%	4%	22µM*	40µM*
CCC(Cc1ccccc1)NC(=O)/C=C/c1ccco1 (stereo not given)	x	-7%	56µM*	x	x	18%[0.501 µM]
C#CCOc1ccc(/C=C2/C(=O)NN(c3ccc(F)cc3)C2=O)cc1OC	x	-2%	-20%	x	x	35µM*
CC(C(=O)NCC(=O)Nc1ccc(F)c(F)c1F)N1CCN(Cc2ccc(C#N)cc2)CC1 (stereo not given)	x	x	x	x	x	-8%[12.7 µM]
Cc1ccc(C(=O)c2cn(CC(=O)NCc3ccccc3Cl)c3nc(C)ccc3c2=O)cc1	x	1%	x	15%[46 µM]	x	-25%[59 µM]
S=c1[nH]ccn1CCc1ccccc1	x	-3%	-23%	x	x	10µM*
COc1ccc(C(C)=O)cc1CN1C(=O)NC2(CCCCCCC2)C1=O	5%	-2%	5%	19%[46 µM]	6.3µM*	-33%
COc1ccc2oc(=O)c(C(=O)C[n+]3cccc(C)c3)cc2c1	1%	-1%	u	x	14µM*	x
CCc1cccc(NC(=O)CSCc2nc3sc(C)c(C)c3c(=O)[nH]2)c1	x	x	x	x	x	9%[12.7 µM]
COc1cccc(CN2CCNC(=O)C2CC(=O)N2CCOc3ccccc3C2)c1OC (stereo not given)	8%	0%	-28%	x	4%	x
CCCCC(CC)CNC(=O)CCCCCn1c(=O)[nH]c2ccsc2c1=O (stereo not given)	x	18%	x	x	x	8%[59 µM]
O=C(O)C1CSC(c2ccc3c(c2)OCO3)N1 (stereo not given)	u	-27%	25µM*	-6%[46 µM]	x	7.1µM*
O=C(NC(=S)Nn1cnc2c(cnn2-c2ccccc2)c1=O)c1ccc(Cl)cc1	-29%	0%	11%	u	u	45µM*
O=C1CCCN1CCC1CCN(C2CC(=O)N(c3ccc(Cl)cc3)C2=O)CC1 (stereo not given)	6%	-2%	-27%	9%	20µM*	11µM*
C(=N\Nc1nc2ccccc2[nH]1)/c1cccs1	15%	-53%	-19%	-2%	2.8µM*	-36%
Cc1ccc(N(C(=O)CNC(=O)c2ccco2)C(C(=O)NC2CCCCC2)c2ccncc2)c(C)c1 (stereo not given)	x	-1%	7%	x	x	22%
CCN(CC)CCN(C(=O)c1ccc2c(c1)CCCC2)c1nc2ccc(F)cc2s1	-3%	-16%	-28%	-14%[9.22 µM]	u	50µM*
COc1ccc(OCC(=O)OCc2cc(=O)n3nc(C4CC4)sc3n2)cc1	x	0%	x	u	x	6%[59 µM]
CCOc1c(Br)cc(CNc2ccc3c(c2)OCCO3)cc1OC	3%	1%	-6%	-9%	2%	3.2µM*
COCc1cc(S(=O)c2ccc(Cl)cc2)nc(C)n1 (stereo not given)	-14%	18%	79µM*	x	18µM*	u
Cc1cc(/C=c2\sc3nc4ccccc4n3c2=O)c(C)n1-c1ccc(C(=O)O)cc1	-26%	-10%	-18%	-22%[46 µM]	u	25µM*
SMILES	KDM4E inh	miR-21 act	Sfp PPTase inh	Lamin A splicing	ALDH1A1 block	G9a block
O=[N+]([O-])c1cc([N+](=O)[O-])c(Oc2ccccc2F)cc1NN1CCCCC1	x	0%	12%	x	x	x
CN(Cc1ccc(Br)cc1)C(=O)CCN1C(=O)c2cccc([N+](=O)[O-])c2C1=O	x	-1%	-9%	x	x	-7%[59 µM]
COc1ccc(Nc2oc(COc3ccccc3OC)nc2C#N)cc1	3%	u	0%	u	2%	u
CCCC(=O)OC[C@@H](OC(=O)CCC)[C@@H](OC(=O)CCC)[C@H](Cn1c2nc(=O)[nH]c(=O)c-2nc2cc(C)c(C)cc21)OC(=O)CCC	x	x	18%	x	x	-28%[12.7 µM]
O=C(NCCO)c1cc(-c2cc(C(=O)NCCO)c3ccccc3n2)nc2ccccc12	x	-2%	-10%	x	x	-1%
O=C(O)c1cc(N/N=C/c2ccc(N3CCOCC3)cc2)ccc1Cl	u	-62%	-12%	x	x	-138%[59 µM]
NC(=O)/C(=N\OC(=O)c1ccco1)c1nc(-c2ccc(Br)cc2)cs1	u	-15%	9%	u	13µM*	x
N#C/C(=C\c1c(N2CCN(Cc3ccccc3)CC2)nc2ccccn2c1=O)S(=O)(=O)c1ccccc1	x	-4%	1%	x	x	0%[0.0925 µM]
CC(C)C(=O)N(c1ccc2oc(=O)sc2c1)S(=O)(=O)c1ccccc1	-17%	4%	18µM*	-26%	-1%	3.2µM*
CCOC(=O)c1noc2ncn(CC(=O)Nc3ccccc3OC)c(=O)c12	x	-9%	x	u	x	9%[59 µM]
CCOC(=O)N1CCN(C(=S)NC(=O)c2nn(C)cc2Br)CC1	11%	0%	u	x	3%	u
CC(C)C(=O)Nc1c2c(nc3ccccc13)N(C)CC2	u	0%	12%	u	u	-4%[0.0925 µM]
COc1ccc(CNC(=O)CN(Cc2ccco2)C(=O)CCC(=O)Nc2ccccn2)cc1	x	6%	10%	x	x	4%
Cc1ccccc1Nc1nc(-c2sc(NC(=O)c3ccco3)nc2C)cs1	-5%	-12%	14µM*	-4%	20µM*	u
O=C(Cc1csc(N2CCOCC2)n1)N/N=C/c1ccc(O)c(O)c1O	8.9µM*	-6%	10µM*	1%[46 µM]	7.5µM*	3.5µM*
COc1nccnc1NS(=O)(=O)c1ccc(N=Cc2c(C)[nH]n(-c3ccc(Cl)cc3)c2=O)cc1	-3%	-18%	13%	-4%	-2%	25µM*
COc1cc(-c2noc(-c3ccc(N(C)C)c([N+](=O)[O-])c3)n2)cc(OC)c1OC	x	u	x	x	x	-30%[59 µM]
COc1cccc(C(=O)NCCS(=O)(=O)NCc2ccco2)c1	x	x	x	x	x	20µM*
Cc1ccc(C)n1C1CCS(=O)(=O)C1 (stereo not given)	-21%	-6%	13%	u	2%	56µM*
